Source: PubChem BioAssay
FLuc modulator – counter-screen for miR-21 project: firefly luciferase inhibitors or activators; Potency, µM (series often up to 57.5 µM), most hits filed as inhibitors; P08659; 360,000 tested, 6.9% active; purified FLuc, Km substrates, luminescence inhibition; also: nearly all actives have a fitted effect of over 55% in size
Target sequence (P08659 whole entry, looked up): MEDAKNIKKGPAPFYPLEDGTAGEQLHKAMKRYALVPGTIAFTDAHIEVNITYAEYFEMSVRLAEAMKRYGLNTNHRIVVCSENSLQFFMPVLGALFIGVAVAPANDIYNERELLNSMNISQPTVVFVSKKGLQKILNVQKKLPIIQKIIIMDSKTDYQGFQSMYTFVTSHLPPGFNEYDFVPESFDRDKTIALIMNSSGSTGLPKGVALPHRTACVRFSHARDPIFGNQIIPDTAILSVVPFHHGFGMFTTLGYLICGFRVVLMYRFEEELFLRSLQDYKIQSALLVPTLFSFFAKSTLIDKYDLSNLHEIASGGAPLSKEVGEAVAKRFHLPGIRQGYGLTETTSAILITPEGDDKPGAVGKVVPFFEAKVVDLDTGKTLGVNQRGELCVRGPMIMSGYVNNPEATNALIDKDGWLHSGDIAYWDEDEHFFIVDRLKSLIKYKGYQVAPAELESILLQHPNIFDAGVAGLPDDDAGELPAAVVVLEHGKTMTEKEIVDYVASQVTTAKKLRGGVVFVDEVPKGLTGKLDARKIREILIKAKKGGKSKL
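Biochemical qHTS of compounds, final roughly 60 µM downward over six points, against 10 nM purified firefly luciferase using Km concentrations of substrates (10 uM D-luciferin, 10 uM ATP) in Tris acetate pH 7.5 buffer; luminescence output.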
SMN2 splice up – enhancers of SMN2 splice variant expression; 210,000 tested, 2.8% active; HEK293 SMN2-luciferase splicing reporter, luminescence, 30-36 h; AID 1458; Potency, µM (top dose mostly 46.1 µM), actives largely listed as activators; also: nearly all actives have a fitted effect of over 55% in size
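qHTS luciferase splicing reporter: luminescence rises when SMN2 exon 7 is included in transfected HEK293 cells. Compound exposure lasted 30-36 h at 37C, with 4.5 mM final sodium butyrate as control, followed by a ONE-Glo read.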
Luc counter – counter-screen: inhibitors of Kinase-Glo firefly luciferase; Q27757; Kinase-Glo luciferase, ATP luminescence, 8 min; Potency, µM (titrated, usually from 38.3 µM), actives largely listed as inhibitors; 200,000 tested, 0.28% active; also: nearly all actives have a fitted effect of over 60% in size
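Compounds were added to a substrate mix at pH 7.2 (50 mM imidazole, 10 uM ATP, within the enzyme's linear range), followed by Kinase-Glo detection reagent; luminescence was measured after 8 minutes at ambient temperature.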
ELG1 genotox – genotoxicity induction in ELG1-luciferase HEK293T cells | HEK293T ELG1-luciferase reporter, luminescence, 16 h | 330,000 tested, 1.3% active | Potency, µM (series often up to 46 µM), hits mostly activators; also: nearly all actives have a fitted effect of over 60% in size
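Cells (2,000/well) expressing the ELG1-luciferase fusion are dosed by pin tool and kept 16 hr at 37 °C, 5% CO2. Signal comes from ONE-Glo luciferase reagent after 30 min at room temperature.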
NPC1 promoter act – activates the NPC1 promoter | Huh7 NPC1 promoter luciferase reporter, 24 h | Potency, µM (highest dose often 9.22 µM), actives largely listed as activators | 320,000 tested, 2.4% active; also: nearly all actives have a fitted effect of over 60% in size
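In 1536-well qHTS, Huh7 cells harboring an NPC1 promoter–luciferase construct received compound for 24 h; activation was quantified by luminescence following luciferase reagent addition.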
Rab9 promoter act – activates the Rab9 promoter. 320,000 tested, 2.8% active. Huh7 Rab9 promoter-luciferase reporter, luminescence, 24 h. Potency, µM (doses to about 9.22 µM), actives largely listed as activators; also: nearly all actives have a fitted effect of over 60% in size
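Luminescence from Amplite-detected luciferase (10 minutes, ambient) reports Rab9 promoter activation. Before that, stable Rab9-luciferase Huh7 cells (1500/well, reduced-serum OP-MEM I plus 10% FBS) were exposed to compound for 24 hours at 37C.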
Hits are given with their value; [ ] = another dose, or the depositor's remark. Compounds with a hit are over-represented: about 7.5% of the library has one in this group of screens. Calls follow the shape of the dose curve; as a rule, active = well fitted curve in the direction sought with a large enough effect; inconclusive = small, poorly fitted or top-dose-only effect, or another doubt; inactive = no such curve, though single readings can be large; an effect the other way counts as inactive or inconclusive.

Screening O=C(NCCO)Nc1ccc2nc(-c3ccco3)c(-c3ccco3)nc2c1 returned FLuc modulator 23.9µM, SMN2 splice up inactive, Luc counter inactive, ELG1 genotox inactive, NPC1 promoter act inactive and Rab9 promoter act inactive.
N#Cc1cccc(CN2CCC(=O)N([C@H](CO)Cc3ccccc3)CC2)c1 was read as FLuc modulator inactive, ELG1 genotox inactive, NPC1 promoter act inactive and Rab9 promoter act inactive.
CS(=O)(=O)c1ccccc1C(=O)Nc1cccc2ncccc12 was read as FLuc modulator inactive, ELG1 genotox inactive, NPC1 promoter act inactive and Rab9 promoter act inactive.
`COC(=O)N/N=C/c1ccc(-c2cccc(Cl)c2)o1` gave FLuc modulator inconclusive, SMN2 splice up inactive, Luc counter inactive, ELG1 genotox inactive, NPC1 promoter act inactive and Rab9 promoter act inactive.
For CC1=NN(c2ccccc2)C(=O)/C1=C\c1cc(C)n(C)c1C the results were FLuc modulator 7.6µM, ELG1 genotox inactive, NPC1 promoter act inactive and Rab9 promoter act inactive.
For Cc1cc(NC(=O)c2sccc2C)n(-c2cccc(Cl)c2)n1 the results were FLuc modulator 26.9µM, SMN2 splice up inactive, Luc counter inactive, ELG1 genotox inactive, NPC1 promoter act inactive and Rab9 promoter act inactive.
`NC(=O)COc1ccc(C(=O)/C=C2/C(=O)Nc3ccccc32)cc1` gave FLuc modulator 11µM, ELG1 genotox inactive, NPC1 promoter act inactive and Rab9 promoter act inactive.
`CN(C(=O)CN1C(=O)C2C3CC(C(Br)C3Br)C2C1=O)C1CCCCC1` (configuration not stated) gave FLuc modulator inactive, ELG1 genotox inactive, NPC1 promoter act inactive and Rab9 promoter act inactive.
`CCn1c(SCC(=O)c2ccc(Cl)cc2)nnc1C(C)C` gave FLuc modulator 19µM, SMN2 splice up inactive, Luc counter inactive, ELG1 genotox inconclusive, NPC1 promoter act inconclusive and Rab9 promoter act inconclusive.
`CCSc1nc(N)c2c(C)c(C)sc2n1` gave FLuc modulator inconclusive, SMN2 splice up inactive, Luc counter inactive, ELG1 genotox inactive, NPC1 promoter act inactive and Rab9 promoter act inactive.
For Cc1ccc(/C(N)=N/OC(=O)Oc2ccccc2)cc1 the results were FLuc modulator inconclusive, SMN2 splice up inactive, Luc counter inactive, ELG1 genotox inactive, NPC1 promoter act inactive and Rab9 promoter act inactive.
For COc1ccc(NC(=O)CCC(=O)c2cc(C)sc2C)cc1 the results were FLuc modulator inactive, ELG1 genotox inactive, NPC1 promoter act inactive and Rab9 promoter act inactive.
Screening O=C(O)c1ccc(N=Nc2c(O)ccc3ncccc23)cc1 returned FLuc modulator 1.7µM, ELG1 genotox inactive, NPC1 promoter act inactive and Rab9 promoter act inactive.
`Cc1ccc(C(=O)CSc2cc(C)nc(SCC(=O)c3ccccc3)n2)cc1` gave FLuc modulator inactive, Luc counter inactive, ELG1 genotox inactive, NPC1 promoter act inactive and Rab9 promoter act inactive.
For COc1ccc(C(=O)N2CCC3(CCN(CC(C)C)CC3)CC2)cc1 the results were SMN2 splice up inactive and Luc counter inactive.
Cc1cccc2c1-c1sc(C(=O)Nc3cccnc3)cc1CO2 was read as FLuc modulator inactive, ELG1 genotox inactive, NPC1 promoter act inconclusive and Rab9 promoter act inactive.
CCc1cc(/C(Cc2ccc3ccccc3n2)=N\O)c(O)cc1O was read as FLuc modulator inactive, SMN2 splice up inactive, Luc counter inactive, ELG1 genotox inactive, NPC1 promoter act inactive and Rab9 promoter act inactive.
Screening N#C/C(=N\Nc1ccc(Br)cc1)C(=N)N1CCOCC1 returned FLuc modulator inconclusive, SMN2 splice up inconclusive, Luc counter inactive, ELG1 genotox inconclusive, NPC1 promoter act 3.5µM and Rab9 promoter act 4µM.
CCCN(CCC)C(=O)c1oc2ccccc2c1NC(=O)Cc1cccc(OC)c1 was read as FLuc modulator inactive, ELG1 genotox inactive, NPC1 promoter act inactive and Rab9 promoter act inactive.
For Cc1nc2sc(-c3ccccc3)cc2c(=O)[nH]1 the results were FLuc modulator 1.3µM, SMN2 splice up 13µM, Luc counter inconclusive, ELG1 genotox 0.58µM, NPC1 promoter act 0.63µM and Rab9 promoter act 0.5µM.
For c1ccc(COc2ccc(OCCn3cncn3)cc2)cc1 the results were FLuc modulator 9.53µM, SMN2 splice up 11.2µM, Luc counter inactive, ELG1 genotox 9.2µM, NPC1 promoter act 2.51µM and Rab9 promoter act 3.16µM.
`O=C(CSc1ncc(-c2ccc(Cl)cc2)[nH]1)Nc1ccccc1F` gave FLuc modulator inconclusive and SMN2 splice up inactive.
COc1ccc(CC(=O)Nc2ccc(-c3cn4ccccc4n3)cc2)cc1OC was read as FLuc modulator 17µM, SMN2 splice up inactive, Luc counter inactive, ELG1 genotox inconclusive, NPC1 promoter act inactive and Rab9 promoter act inactive.
Screening O=C(Nc1cccc(NC(=O)c2cccc(F)c2)n1)c1cccc(F)c1 returned FLuc modulator 19µM, ELG1 genotox inactive, NPC1 promoter act inactive and Rab9 promoter act inactive.
`Cc1cc(/C=N/NC(=O)c2cccc([N+](=O)[O-])c2)c(C)n1-c1ccccc1` gave FLuc modulator 1.69µM, SMN2 splice up inactive, Luc counter inactive, ELG1 genotox inconclusive, NPC1 promoter act inactive and Rab9 promoter act inactive.
CCc1ccc(-c2nc(NC(=S)NC(=O)c3cccs3)sc2C)cc1 was read as FLuc modulator inactive, SMN2 splice up inactive, Luc counter inactive, ELG1 genotox inactive, NPC1 promoter act inactive and Rab9 promoter act inactive.
Screening O=C(NC(=O)c1ccccc1F)OCc1ccc(Cl)cc1Cl returned FLuc modulator 12µM, ELG1 genotox inactive, NPC1 promoter act inactive and Rab9 promoter act inactive.
For COC(=O)c1cccc(NC(=O)c2nsc3ccccc23)c1 the results were FLuc modulator 0.95µM and SMN2 splice up inconclusive.
For Cc1ccc(-c2cc(NC(=O)COc3ccc(Cl)c(C)c3)on2)cc1 the results were FLuc modulator inactive and SMN2 splice up inactive.
For CN(CC(=O)Nc1c(Cl)cccc1Cl)C(=O)C1=COCCO1 the results were FLuc modulator inactive, ELG1 genotox inactive, NPC1 promoter act inactive and Rab9 promoter act inactive.
CCCc1cc(C(=O)Nc2cc(Br)ccc2O)no1 was read as FLuc modulator inconclusive, SMN2 splice up inconclusive, Luc counter inactive, ELG1 genotox 13µM, NPC1 promoter act inactive and Rab9 promoter act inactive.
COC(=O)c1ccccc1NC(=O)Nc1cccnc1 was read as FLuc modulator 15.1µM, SMN2 splice up inactive, Luc counter inactive, ELG1 genotox inactive, NPC1 promoter act inactive and Rab9 promoter act inactive.
O=C(N/N=C/c1cccnc1)c1ccco1 was read as FLuc modulator inactive, ELG1 genotox inactive, NPC1 promoter act inactive and Rab9 promoter act inactive.
